29 molecules from PubChem BioAssay (NCATS) can be followed below.

The nature of assay [1]: Confirmation and Secondary Assay for Modulators of Hemoglobin Beta Chain Splicing at IVS2 654 locus (AID 910).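 Also: HeLa cells stably carrying EGFP split by mutant beta-globin IVS2-654 intron; per-well total GFP intensity by laser scanning cytometry after 2-day treatment; % of control where 0% means no effect.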 The procedure, abridged: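 Readout: per-well total peak green fluorescence (488 nm ex, 500–520 nm em) from objects 5–250 µm, reflecting correct splicing of an EGFP-654 reporter. Compounds were applied for 2 days at 37 °C to overnight-plated HeLa EGFP-654 cells; controls were DMSO and 500 nM IVS2-654 PNA.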

Assay [2] in a line: Confirmation and Secondary Assay for Modulators of Hemoglobin Beta Chain Splicing at IVS2 705 locus (AID 930).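 Also: HeLa cells stably expressing the EGFP-705 splicing reporter; GFP fluorescence per well restored by corrected splicing of the IVS2-705 intron in EGFP; series mostly up to about 46 µM; % of control where 0% means no effect.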 The method, boiled down: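 Splice-correction reporter: EGFP cDNA split by beta-globin intron 2 bearing the 705 mutation, stably in HeLa. Compound incubation 2 days, 37C; fluorescent objects 5-250 µm summed per well.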
The target of assay [3] is Cytochrome P450 3A4 (Homo sapiens) (UniProt P08684). The experiment in a line: qHTS Assay for Inhibitors and Substrates of Cytochrome P450 3A4 (AID 884). Also: series mostly up to about 57 µM; % is scaled to controls: 0 for no effect and ±100 for the full control effect; nearly all actives have a fitted effect of over 50% in size. The procedure, abridged:
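20 nM human CYP3A4 with 25 uM Luciferin-PPXE (at KM) in 200 mM KPO4, preincubated 10 min with compound; NADPH regeneration started a 60 min RT reaction. Luciferin detected by luminescence, normalized to 57 uM ketoconazole as full inhibition.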
For orientation: qHTS replaces the single test concentration by a dilution series.

Assay [4] has the same target. The experiment in a line: qHTS Assay for Activators of Cytochrome P450 3A4 (AID 885). Also: nearly all actives have a fitted effect of over 65% in size. The procedure, abridged: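 Steps: enzyme/substrate mix dispensed; compound added, 10 min RT; NADPH regeneration solution added, 60 min RT; luciferin detection buffer stops reaction; 20 min later luminescence measured.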
Assay [5] deals with Cytochrome P450 2C19 (Homo sapiens) (UniProt P33261). The experiment in a line: qHTS Assay for Inhibitors and Substrates of Cytochrome P450 2C19 (AID 899). Also: potency is read from the fitted curve at half-maximal effect; nearly all actives have a fitted effect of over 60% in size. The method, boiled down: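 Reactions contain 5nM enzyme, 10uM Luciferin-H EGE (KM) and 50mM KPO4; compound preincubates 10 min at 37C, NADPH regeneration starts turnover for 60 min. Luminescence after detection reagent gives activity.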

Assay [6] can be described thus: qHTS Assay for Identification of Small Molecule Agonists for Hypoxia Response Element Signaling Pathway (AID 914; active = well fitted activation curve with a large enough effect in the signal ratio, with a control signal flat, not every such curve was filed as active; the % refers to the signal ratio; also: % of control where 0% means no effect). Conditions: ME-180 (cervical carcinoma) HRE-bla reporter, beta-lactamase ratio, CoCl2, 17 h; stronger effect = higher value. The method, boiled down: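 Cells were plated overnight, pin-dosed with compound in a titration series, co-stimulated with EC50 CoCl2 and incubated 17 hours at 37 degrees Celsius. CCF4 substrate was then loaded, and AC50 values came from the 460nm/530nm ratio.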

The target of assay [7] is Cytochrome P450 2D6 (Homo sapiens) (UniProt P10635). The experiment in a line: qHTS Assay for Inhibitors and Substrates of Cytochrome P450 2D6 (AID 891). Also: potency is read from the fitted curve at half-maximal effect; nearly all actives have a fitted effect of over 60% in size. The method, boiled down: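 Human CYP2D6 (5 nM) with 30 uM Luciferin-ME EGE (at Km) in 100 mM KPO4, compound preincubated 10 min, then NADPH regeneration system for 60 min at room temperature. Luciferin read by luminescence; normalized to 1.43 uM quinidine.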

Unmarked numbers belong to inactive results. Inconclusive results are not listed. Activity calls are given as the source filed them. Unless noted, calls follow the shape of the dose curve; as a rule, active = well fitted curve in the direction sought with a large enough effect; inconclusive = small, poorly fitted or top-dose-only effect, or another doubt; inactive = no such curve, though single readings can be large; an effect the other way counts as inactive or inconclusive.

Sequence of Cytochrome P450 3A4 (Homo sapiens) (P08684 whole entry, looked up): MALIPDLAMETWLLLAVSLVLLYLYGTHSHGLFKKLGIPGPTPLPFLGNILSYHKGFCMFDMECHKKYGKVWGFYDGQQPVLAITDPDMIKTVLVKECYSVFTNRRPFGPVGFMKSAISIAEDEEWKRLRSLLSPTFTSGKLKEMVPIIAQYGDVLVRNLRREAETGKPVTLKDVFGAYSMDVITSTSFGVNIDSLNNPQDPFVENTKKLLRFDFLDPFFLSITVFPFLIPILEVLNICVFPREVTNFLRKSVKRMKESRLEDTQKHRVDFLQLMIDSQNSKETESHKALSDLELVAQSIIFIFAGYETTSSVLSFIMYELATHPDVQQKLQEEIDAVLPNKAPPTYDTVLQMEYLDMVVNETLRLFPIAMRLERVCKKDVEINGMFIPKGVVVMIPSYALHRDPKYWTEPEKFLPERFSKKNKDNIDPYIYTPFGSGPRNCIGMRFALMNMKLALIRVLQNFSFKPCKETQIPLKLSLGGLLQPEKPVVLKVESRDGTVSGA
Sequence of Cytochrome P450 2C19 (Homo sapiens) (P33261 whole entry, looked up): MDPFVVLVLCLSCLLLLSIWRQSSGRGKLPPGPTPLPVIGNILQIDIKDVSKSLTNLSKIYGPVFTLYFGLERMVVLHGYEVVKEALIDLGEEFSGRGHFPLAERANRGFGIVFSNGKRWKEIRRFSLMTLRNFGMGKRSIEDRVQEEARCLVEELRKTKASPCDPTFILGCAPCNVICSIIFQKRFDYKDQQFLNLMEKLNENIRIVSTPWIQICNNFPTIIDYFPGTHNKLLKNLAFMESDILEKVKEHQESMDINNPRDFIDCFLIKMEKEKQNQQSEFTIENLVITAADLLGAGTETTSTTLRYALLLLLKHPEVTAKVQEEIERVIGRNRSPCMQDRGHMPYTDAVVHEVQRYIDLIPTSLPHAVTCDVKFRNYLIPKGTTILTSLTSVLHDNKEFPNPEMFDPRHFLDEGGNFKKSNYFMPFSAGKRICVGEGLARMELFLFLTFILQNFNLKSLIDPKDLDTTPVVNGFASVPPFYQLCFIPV
Sequence of Cytochrome P450 2D6 (Homo sapiens) (P10635 whole entry, looked up): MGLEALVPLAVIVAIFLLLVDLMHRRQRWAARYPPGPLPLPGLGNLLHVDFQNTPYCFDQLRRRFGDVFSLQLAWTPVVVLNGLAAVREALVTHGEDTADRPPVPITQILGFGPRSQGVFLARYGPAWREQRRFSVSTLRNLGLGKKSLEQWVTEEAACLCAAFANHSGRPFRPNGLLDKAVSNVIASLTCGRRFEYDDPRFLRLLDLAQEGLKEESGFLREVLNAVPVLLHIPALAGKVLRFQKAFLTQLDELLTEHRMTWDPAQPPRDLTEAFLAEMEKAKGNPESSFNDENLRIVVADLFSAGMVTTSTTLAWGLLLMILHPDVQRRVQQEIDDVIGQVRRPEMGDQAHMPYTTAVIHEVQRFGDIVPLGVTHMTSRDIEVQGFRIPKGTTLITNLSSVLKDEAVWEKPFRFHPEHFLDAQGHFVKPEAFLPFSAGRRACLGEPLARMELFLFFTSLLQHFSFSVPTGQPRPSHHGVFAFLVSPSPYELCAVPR

For `NC(N)=NCCN1CCCCCCC1`, the call in assay [1] and in assay [2] was inactive.
As for `CCCCC1(COC(=O)CCC(=O)O)C(=O)N(c2ccccc2)N(c2ccccc2)C1=O`, the result in assay [1] and in assay [2] was inactive.
Regarding `OC(CCN1CCCC1)(c1ccccc1)C1CCCCC1` (configuration not stated), the outcome in assay [1] and in assay [2] was inactive.
Take `O=C(CCBr)N1CCN(C(=O)CCBr)CC1`: the result in assay [1] and in assay [2] was inactive.
In the case of `CCS(=O)(=O)CCn1c([N+](=O)[O-])cnc1C`, the outcome in assay [1] and in assay [2] was inactive.
As for `NS(=O)(=O)c1cc(C2(O)NC(=O)c3ccccc32)ccc1Cl` (configuration not stated), the result in assay [3], in assay [1] and in assay [2] was inactive.
Consider `NCc1ccc(S(N)(=O)=O)cc1`, for which the molecule was classed as inactive in assay [1] and in assay [2].
On to `CCCCCC(C)N` (configuration not stated), for which the outcome in assay [3], in assay [1] and in assay [2] was inactive.
Turning to `CC(C)=CCC/C(C)=C/CO`, the result in assay [1] and in assay [2] was inactive.
Consider `CC(N)CCCC(C)(C)O` (configuration not stated), for which the call in assay [3], in assay [1] and in assay [2] was inactive.
On to `C=CCSCC1Nc2cc(Cl)c(S(N)(=O)=O)cc2S(=O)(=O)N1` (configuration not stated), for which the molecule was called inactive in assay [4], in assay [1] and in assay [2].
In the case of `C[n+]1ccccc1/C=N/O`, the call in assay [3], in assay [1] and in assay [2] was inactive.
Consider `Cc1cc(O)cc(C)c1Cl`, for which the result in assay [1] and in assay [2] was inactive.
Regarding `O=c1[nH]cnc2nc[nH]c12`, the molecule was classed as inactive in assay [3], in assay [1] and in assay [2].
Take `C[N+]1(C)CCCC(OC(=O)C(O)(c2ccccc2)c2ccccc2)C1` (configuration not stated): the molecule was classed as inactive in assay [3], in assay [1] and in assay [2].
Regarding `CC(=O)Oc1cccc(O)c1`, the result in assay [1] and in assay [2] was inactive.
Turning to `O=C1c2ccccc2S(=O)(=O)N1CCCCN1CCN(c2ncccn2)CC1`, the Potency in assay [5] is 631 nM (active).
For `CC(=O)NCc1c(I)c(NC(C)=O)c(I)c(C(=O)O)c1I`, the outcome in assay [3], in assay [1] and in assay [2] was inactive.
With `CC(=O)N[C@@H](CC(C)C)C(=O)O`, in assay [6], the activation was -5.35%.
Take `CC1CCc2cc(F)cc3c(=O)c(C(=O)O)cn1c23` (configuration not stated): the molecule was classed as inactive in assay [3], in assay [1] and in assay [2].
On to `Cc1onc(-c2ccccc2)c1-c1ccc(S(N)(=O)=O)cc1`, for which the molecule was called inactive in assay [1] and in assay [2].
As to `COc1ccc2cc(CCC(C)=O)ccc2c1`, the molecule was classed as inactive in assay [4], in assay [1] and in assay [2].
`NS(=O)(=O)c1cc2c(cc1C(F)(F)F)NCNS2(=O)=O`: the outcome in assay [1] and in assay [2] was inactive.
With `NC(N)=NS(=O)(=O)c1ccc(N)cc1`, the result in assay [3], in assay [1] and in assay [2] was inactive.
Turning to `COc1ccc(NS(=O)(=O)c2ccc(N)cc2)nn1`, the molecule was classed as inactive in assay [1] and in assay [2].
Regarding `COc1ccccc1OCC(O)CO` (configuration not stated), the call in assay [1] and in assay [2] was inactive.
As to `O=C(O)c1cc(=O)c2ccccc2o1`, the molecule was called inactive in assay [3], in assay [1] and in assay [2].
Consider `CC[N+](C)(CC)CCOC(=O)C1c2ccccc2Oc2ccccc21`, for which the Potency in assay [7] was 3980 nM (active).
In the case of `CNCc1ccccc1`, the outcome in assay [1] and in assay [2] was inactive.
